# From PubChem BioAssay (NCI)
# The panel holds about 79,000 compounds, 15% with a hit somewhere; the sample as a whole holds those more often. A number with no mark means an inactive call. Active and inactive are the calls of the source. No stated cut-off is given here; in the data, active means growth inhibition above about 70%; inactive means the rest.
# Legend:
# [1] = NCI Yeast Anticancer Drug Screen. Data for the rad50 strain (AID 155);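 further: 0% = growth of vehicle-only cultures of the same strain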; conditions: S. cerevisiae rad50 strain growth inhibition; at 50.0 µM; active compounds read high
# In short: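 DNA repair mutant yeast, compound exposure, growth read-out; inhibition is taken relative to vehicle.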
# [2] = NCI Yeast Anticancer Drug Screen. Data for the mec2-1 strain (AID 157); conditions: S. cerevisiae mec2-1 strain, at 50.0 µM, active compounds read high
# In short: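 Using mec2-1 yeast: add compound, measure growth, express inhibition versus vehicle-treated cultures.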
# [3] = NCI Yeast Anticancer Drug Screen. Data for the sgs1 mgt1 strain (AID 161);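 further: 0% = growth of cultures given vehicle only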; conditions: S. cerevisiae sgs1 mgt1 strain, at 50.0 µM, active compounds read high
# In short: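 This yeast growth screen uses a strain with defined DNA-repair lesions; compound-treated growth is compared with vehicle-treated growth.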
# [4] = NCI Yeast Anticancer Drug Screen. Data for the cln2 rad14 strain (AID 165);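 further: 0% = growth equal to vehicle treated cultures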; conditions: S. cerevisiae cln2 rad14 strain, at 50.0 µM, active compounds read high
# In short: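 Yeast strain cln2 rad14, bearing defects in cell cycle control and DNA repair, serves as the test system; values reflect growth inhibition compared with vehicle.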
# [5] = NCI Yeast Anticancer Drug Screen. Data for the bub3 strain (AID 167); conditions: S. cerevisiae bub3 mutant strain, at 50.0 µM, active compounds read high
# In short: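 In this screen, a yeast mutant lacking normal mitotic checkpoint function is challenged with compound. Relative growth versus vehicle gives the inhibition value.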
# [6] = NCI Yeast Anticancer Drug Screen. Data for the mlh1 rad18 strain (AID 175); conditions: S. cerevisiae mlh1 rad18 strain growth inhibition; at 50.0 µM; active compounds read high
# In short: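 Steps: expose repair-defective yeast to compound; measure growth; express inhibition against vehicle-treated controls.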
Structure (SMILES),growth inhibition [1],growth inhibition [2],growth inhibition [3],growth inhibition [4],growth inhibition [5],growth inhibition [6]
CSc1nc(N)c(NS(=O)(=O)c2ccc(NC(C)=O)cc2)c(=O)[nH]1,5.85%,1.8%,9.05%,-12.7%,2.45%,15.4%
CNc1nc(SCc2ccccc2)c2ncn(C3OC(CO)C(O)C3O)c2n1 (configuration not stated),11.3%,4.8%,16.9%,19.9%,4.95%,17.9%
C1=C(Oc2ccccc2)C2CC1C1CCCC21 (configuration not stated),-7.85%,-21.4%,-2.65%,2.05%,-5.95%,1.85%
O=[N+]([O-])C(=C(N1CCOCC1)N1CCOCC1)/C(Cl)=C(\Cl)Br,-19.2%,-1.1%,-0.6%,-14.1%,4.5%,2.55%
C=C1CC[C@@H]2C(C)(C)CCC[C@@]2(C)[C@@H]1Cc1cc(O)ccc1O,86.8% (active),88.6% (active),87% (active),87.2% (active),87.9% (active),87.5% (active)
NS(=O)(=O)c1ccc(NO)cc1,-16.1%,-7.45%,6.3%,-15.2%,6.9%,9.85%
NC(N)=NNC(=S)S,10.9%,-5.15%,23.5%,5.1%,20.3%,12.8%
S=c1sc2cscc2s1,-6.7%,18.6%,-8.5%,28.6%,-3%,-1.8%
OC1CCCC2CCCC12 (configuration not stated),1%,1.15%,-8.1%,15.4%,16.4%,-5.75%
CCC(C)OC(=O)/C=C/c1ccccc1 (configuration not stated),1.35%,3.15%,-1.8%,-0.25%,-10.2%,-10.6%
Cc1ccc(C(=O)O)c(O)c1,11.7%,-1.7%,-14.8%,-13.9%,-26%,-2.5%
COc1ccc2c(c1)C(=O)CC(C(N)=O)C2 (configuration not stated),20.6%,2.85%,-29.9%,3.6%,-13.7%,-32%
CCC(CC)COC(=O)c1ccccc1C,7.45%,-0.15%,-0.85%,-27.1%,15.4%,0.6%
COc1ccccc1NC(=O)CC(=O)NN,-0.25%,2.15%,-3.9%,-25.1%,-1.8%,0.7%
CCCC1c2c(cc(=O)[nH]c2O)C(=O)N1Cc1ccccc1 (configuration not stated),-10.2%,-16.5%,-14.4%,17.8%,-17.6%,-0.9%
CCOC(=O)Oc1ccc2[nH]c3c(C)cc(N)c(C)c3c2c1,2.35%,-33.2%,-30.5%,-7.8%,-22.2%,-11.1%
Brc1cccc(-c2nnc(-c3cccc4ccccc34)o2)c1,1%,-11.2%,0.5%,-39.2%,6.7%,-8.55%
Cc1ccc(/C=C/c2ccc3ccccc3c2)cc1,-6.6%,-9.3%,9.05%,-14.6%,-4.8%,-3.85%
CCOC(=O)CC[C@H](NC(=O)c1[nH]cnc1/N=N/N(C)C)C(=O)OCC,-24.5%,-41.5%,-56%,3.7%,-12.1%,-36.9%

Structure (SMILES),growth inhibition [1],growth inhibition [2],growth inhibition [3],growth inhibition [4],growth inhibition [5],growth inhibition [6]
COC(=O)OCC1OC(OC(C)=O)C2OC(=O)OC12 (configuration not stated),8.55%,-16.9%,-16.7%,5.45%,2.35%,-3.15%
Cc1cc(CC#N)c(CC#N)cc1C,4.05%,-10.1%,-7%,9.2%,-3.95%,3.95%
CC(C)C(CN)(c1ccccc1)c1ccccc1,-4.4%,-7.75%,-8.85%,-59%,-3.3%,-10.9%
NC(=O)N=P(c1ccccc1)(c1ccccc1)c1ccccc1,-9.9%,12.6%,-6%,7.75%,3%,-12.9%
CCN1C(=O)Nc2ccc(Cl)cc2C1(O)c1ccccc1 (configuration not stated),6.25%,12.6%,1.55%,10.8%,-12.8%,-6.35%
COc1ccc2nc3cc(Cl)ccc3c(Nc3ccc(C(O)CCN(C)C)cc3)c2c1 (configuration not stated),39.8%,-2.1%,25.4%,24.4%,-2.1%,5.3%
N#C/C(=C\NC(=S)C(N)=S)C(=O)c1ccc2ccccc2c1,40.4%,30.3%,40.5%,33.5%,24.3%,50.9%
CC(C)NCC(O)c1ccc(O)c2ncccc12 (configuration not stated),1.95%,24.3%,5.9%,5.15%,-22.1%,-7.15%
Cc1cc(OC(C)C)cc(C)c1C(=O)OCC(C)N1CCCC1 (configuration not stated),11.8%,-8.2%,19.9%,5.35%,-4.9%,11.2%
Cc1ccc(S(=O)(=O)CC(=O)NC(N)=O)cc1,-5%,-1.1%,-5.2%,-2.1%,-1.15%,-7.3%
Cc1nc(-c2nc(C(=O)NCCC[S+](C)C)cs2)cs1,-11.5%,-7.85%,-5.4%,3.4%,-2.35%,-0.2%
O=CNC1(CO)CCCCC1,-2.4%,-3.4%,-7.05%,-38.8%,-18.1%,7.9%
OC(C(c1ccccc1)N1CCCCC1)C(O)(c1ccccc1)c1ccccc1 (configuration not stated),12.2%,-3.15%,22.6%,24.9%,6.2%,-0.5%
O=C(O)c1nc(-c2ccccc2)[nH]c1C(=O)O,20.5%,5.6%,12.8%,-15.8%,30.6%,24.4%
c1ccc(SC2CCSc3ccccc3C2Sc2ccccc2)cc1 (configuration not stated),3.2%,-14.7%,3.2%,3.65%,0.5%,11.2%
COC(=O)[C@@]12OC[C@]34[C@H]([C@@H](O)[C@@H]1O)[C@@]1(C)CC(=O)C(O)=C(C)[C@@H]1C[C@H]3OC(=O)[C@H](OC(=O)/C=C(\C)C(C)CO)[C@@H]24 (some centres not stated),-0.7%,-16.7%,-13.3%,-1.7%,-18.9%,-28.8%
Cc1ccc(N/N=c2\c3nc4ccccc4nc2n(-c2ccccc2C)c(=S)n3-c2ccc(C)cc2)cc1,-19.6%,-14.3%,1.15%,-18.7%,0.8%,-29.5%
CCN(CC)C(=O)c1ccc[n+](CCC(N)=O)c1,-1.05%,-17.8%,-3%,14.8%,-8.5%,6.6%
